Bioassay records: PubChem BioAssay, several laboratories
CCHF vOTU inh = blocks the CCHF virus ovarian tumor domain protease; inhibition, % at 11.5 µM; CCHFV vOTU protease, Pep-AMC fluorescence; 0.55% of 370,000 active; also: 0% = vehicle wells with enzyme and 100% = no enzyme wells
GDH-TPI inh = counter-screen for M. tuberculosis FBA inhibitors: GDH-TPI coupled enzymes; AID 588335; inhibition, % at 4.8 µM; GDH-TPI coupled enzyme counterscreen, NADH absorbance; 1.2% of 360,000 active;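 also: 0% = DMSO wells and 100% = wells lacking the enzyme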
BH1578 lux ind = quorum light induction in luxS cqsA deficient V. cholerae; V. cholerae BH1578 lux reporter, luminescence, 6 h; activation, % at 18.7 µM; 0.16% of 350,000 active; AID 588436; in the data active = activation mostly above about 9.7%, no sharp cut-off
Mtb FBA inh = Mtb fructose-bisphosphate aldolase inhibition; purified M. tuberculosis FBA, fluorescence read-out; inhibition, % at 1 µM; 2.3% of 360,000 active; AID 588726; in the data active = inhibition above about 27%;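 also: 0% = vehicle and 100% = reference inhibitor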
Target sequence (P9WQA3 whole entry, looked up): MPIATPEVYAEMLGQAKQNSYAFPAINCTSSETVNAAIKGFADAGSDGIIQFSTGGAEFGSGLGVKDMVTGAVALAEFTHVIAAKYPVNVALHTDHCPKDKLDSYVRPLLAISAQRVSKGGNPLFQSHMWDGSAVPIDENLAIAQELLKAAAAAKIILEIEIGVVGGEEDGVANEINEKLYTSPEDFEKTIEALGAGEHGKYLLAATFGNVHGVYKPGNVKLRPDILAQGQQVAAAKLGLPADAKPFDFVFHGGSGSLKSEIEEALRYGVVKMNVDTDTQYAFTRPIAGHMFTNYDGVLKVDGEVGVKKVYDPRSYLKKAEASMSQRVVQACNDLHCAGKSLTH
An asterisk follows results filed as active; i = inactive; / = not tested or not shown; + = active, no number. Shown are actives, neighbours in structure and some others; about 3.9% of the full set was active somewhere. Rule as the data show it, unless noted: active = inhibition above about 30%; inactive = the rest.

SMILES	CCHF vOTU inh	GDH-TPI inh	BH1578 lux ind	Mtb FBA inh
CC(=O)C1=C(O)C(=O)N(c2ccc(O)cc2)C1c1cccc([N+](=O)[O-])c1 (centres undefined)	-4	32*	i	2
O=C(NCc1ccco1)c1nc2nc(-c3cccs3)cc(C(F)(F)F)n2n1	-181	28	3	+
O=C(Cc1cscn1)c1ccc(O)cc1O	6	38*	0	-1
O=C1C(C=Nc2ccccc2O)=C(O)c2ccccc21	0	6	i	-13
CC[n+]1c(/C=C(\C)SC)sc2ccccc21	-8	13	i	2
Cc1ccc(S(=O)(=O)N(C)C)cc1NC(=O)COC(=O)/C=C/c1ccc(F)cc1	26	-4	-2	-1
Cc1nc2c(C)cccc2c2c1CCN2c1ccccc1F	-179	10	-1	113*
C/C(=C\C(=O)c1ccccc1)NCc1ccc(F)cc1	14	31*	0	3
CCC(C)NC(=O)CSc1nnc(-c2cc(-c3ccc(C)cc3)nc3ccccc23)n1N (centres undefined)	-3	6	40*	26
COc1cccc(OCCn2c(C)c(/C=N/n3cnnc3)c3ccccc32)c1	10	34*	i	0
COc1ccc(C(=O)NCCc2cc3ccc(C)c(C)c3[nH]c2=O)cc1OC	-2	0	-6	3
c1ccc(Cn2c(-c3cccs3)nc3nc4ccccc4nc32)cc1	-1	/	/	/
O=C(CN(Cc1ccco1)C(=O)c1ccccc1)Nc1ccc(Cl)c(Cl)c1	15	-3	i	-2
Cc1ccc(Cn2c(=N)c(C(=O)NCC3CCCO3)cc3c(=O)n4cccc(C)c4nc32)cc1 (centres undefined)	-286	3	1	+
CC(=O)c1c(C)[nH]c(C(=O)OCC(=O)Nc2nnc(-c3ccccc3)o2)c1C	7	6	3	0
O=C(N/N=C/c1ccc([N+](=O)[O-])cc1)c1ccc(NS(=O)(=O)c2cccs2)cc1	19	41*	i	-5
Cc1cc(F)ccc1S(=O)(=O)NCC1CC2CCC1C2 (centres undefined)	8	0	i	0
CC(C)n1c(=O)c2ccccc2n1Cc1cn(-c2ccccc2)nn1	-13	/	/	120*
COc1ccc(C(C)(NC(C)=O)c2nc(-c3cncnc3)cs2)cc1 (centres undefined)	3	12	3	1
C/C(=C\C(=O)c1ccc(Br)cc1)NCc1ccc2c(c1)OCO2	0	12	i	1
COC(=O)Cc1nnn2c1CC(OC)c1ccccc1-2 (centres undefined)	10	/	/	/
C=CCn1c(O)c(/C=N/N2CCCCC2c2cccnc2)c(=O)[nH]c1=S (centres undefined)	12	31*	0	-2
CN(Cc1cnc2nc(N)nc(N)c2n1)c1ccc(C(=O)NC(CCC(=O)O)C(=O)O)cc1 (centres undefined)	-76	21	i	74*
COc1ccc(Cc2nnc(CCc3ccccc3)s2)cc1	13	19	i	0
O=[N+]([O-])c1ccccc1C(=Nc1ccccc1)c1c(O)cc(O)cc1O	12	32*	i	0
SMILES	CCHF vOTU inh	GDH-TPI inh	BH1578 lux ind	Mtb FBA inh
CC(=O)c1sc(=S)n(-c2ccccc2)c1C	4	68*	-1	2
COc1ccc(C(=O)N/C(=C\c2ccc([N+](=O)[O-])cc2)C(=O)NC(CCSC)C(=O)O)cc1 (centres undefined)	3	33*	i	0
NS(=O)(=O)c1ccc(NC(=O)/C=C/c2cccs2)cc1	13	72*	i	0
C=CCN=C1S/C(=C\N(C)C)C(=O)N1S(=O)(=O)c1ccc(C)cc1	10	36*	i	-3
O=C(N/N=C/c1ccccc1Cl)c1cccc(F)c1	-2	8	0	0
COc1cccc(/C=N/NC(=O)CCCc2ccc(OC)c(C)c2)c1	10	9	0	1
O=C(COC(=O)c1ccc[nH]c1=O)NCC12CC3CC(CC(C3)C1)C2	4	14	-1	4
S=C(Nc1ccccc1)N1CCN(C(=S)Nc2ccccc2)CC1	-14	/	/	/
Cc1ccc(-n2c(=S)[nH]c3sc4c(c3c2=O)CCc2ccccc2-4)cc1	0	-3	i	-2
CC(=O)Cc1nsc(NC(=O)c2ccc(-c3cc(Cl)ccc3Cl)o2)n1	1	46*	0	10
COc1ccc(COC(=O)N/N=C(\C)CC(=O)Nc2ccc(Cl)cn2)cc1	10	6	1	4
O=C(O)c1cccc(-c2ccccc2)c1O	-4	-4	i	116*
